Unmarked numbers belong to inactive results. The rule behind the calls is not given here.
Molecular target: Pantothenate synthetase (Mycobacterium tuberculosis (strain ATCC 25618 / H37Rv)) (UniProt P9WIL5)
Experiment: Coupled enzyme confirmation of inhibitors against recombinant Mtb PanC (AID 375);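 note: 0% = full reaction with vehicle and 100% = no enzyme background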
Conditions: coupled enzyme assay; at 10 µM, stronger effect = higher value

Chain of Pantothenate synthetase (Mycobacterium tuberculosis (strain ATCC 25618 / H37Rv)) (P9WIL5 whole entry, looked up): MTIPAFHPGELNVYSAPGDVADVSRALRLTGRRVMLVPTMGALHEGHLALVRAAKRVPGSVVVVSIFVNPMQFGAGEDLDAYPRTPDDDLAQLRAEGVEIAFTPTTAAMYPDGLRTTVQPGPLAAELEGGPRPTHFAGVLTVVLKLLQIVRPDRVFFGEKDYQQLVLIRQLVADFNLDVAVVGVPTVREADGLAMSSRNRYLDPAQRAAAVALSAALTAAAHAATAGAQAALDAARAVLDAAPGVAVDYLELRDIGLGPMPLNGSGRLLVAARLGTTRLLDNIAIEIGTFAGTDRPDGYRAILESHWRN

Row | SMILES | inhibition
1 | CC(C)OC(=O)CSc1nnc(-c2ccccn2)n1-c1ccccc1 | 8%
2 | CCCNC(=O)N1CCN(S(=O)(=O)c2ccc(C)c(C)c2)CC1 | 4%
3 | O=C(Cn1cnc2c(nnn2-c2ccc(F)cc2)c1=O)N1CCCc2ccccc21 | 0%
4 | O=C(O)Cc1ccc(-c2ccccc2)cc1 | 0%
5 | COc1ccc(Cl)cc1C(=O)NCCc1ccc(S(=O)(=O)NC(=O)NC2CCCCC2)cc1 | 0%
6 | Cc1cc(SCC(N)=O)nc(SCC(=O)c2ccccc2)n1 | 0%
7 | c1ccc(Cn2nnnc2C(c2cccs2)N2CCSCC2)cc1 (centres undefined) | 0%
8 | COc1cc(NC2=CC(=O)CC(C)(C)C2)cc(OC)c1 | 0%
9 | Cc1nc2ccccc2c(=O)n1NC(=O)c1c(O)c2c(n(CC(C)C)c1=O)CCCC2 | 0%
10 | O=C(NC1CCCCCCC1)C1CCN(c2nc3ccccc3o2)CC1 | 3%
11 | COc1cc(C(=O)OC(C)CN2CCCC2)cc(OC)c1OC (centres undefined) | 4%
12 | Cc1onc(-c2ccccc2)c1C(=O)N1CCCSC1=Nc1ccccc1 | 6%
13 | C=CCn1c(SCC(=O)c2ccc(OC)cc2)nnc1C(C)NC(=O)c1cccs1 (centres undefined) | 0%
14 | O=C(C1CCC(N2C(=O)C3CC=CCC3C2=O)CC1)N1CCCCC1 (centres undefined) | 1%
15 | CCN(CC)C(=O)C1CCCN(Cc2ccc(N(C)C)cc2)C1 (centres undefined) | 1%
16 | CCOC(=O)C(CC)Sc1nc2c(c(=O)[nH]c(=O)n2C)n1C/C=C(/C)Cl (centres undefined) | 8%
17 | Cn1c(=O)c(NC(=O)c2ccccc2)c2n(c1=S)CCCCC2 | 0%
18 | O=C1CCC(=O)N1OCCCOc1ccc(Br)cc1Cl | 0%
19 | CC1CCc2c(sc3c2C2=NS(=O)(=O)CCN2C=N3)C1 (centres undefined) | 2%
20 | c1c2c(cc3sc(N4CCCCC4)nc13)OCCO2 | 4%
21 | O=C(Nc1ccccc1)c1ccc(NCC2CCCO2)c(S(=O)(=O)N2CCOCC2)c1 (centres undefined) | 0%
22 | CCN(CC)CCN1C(=O)C(=O)/C(=C(/O)c2c(C)[nH]c(C(=O)OC)c2C)C1c1ccccc1OC (centres undefined) | 0%
23 | Cc1ccc(-c2cc(C(F)F)nc(NCC3CCCO3)n2)cc1 (centres undefined) | 3%
24 | O=C(c1cccc2c1C(=O)N(Cc1cccnc1)C2)N1CCN(c2ccccc2)CC1 | 8%
